# Compound activity: PubChem, National Center for Advancing Translational Sciences (NCATS)
# Rows were chosen to be rich in hits. Some 21% of all compounds tested hit in one or more screens of this group.
# Pf growth 96h: inhibits malaria parasite growth, 96 h | P. falciparum luciferase reporter growth, 96 h | Potency, µM (doses to about 28.7 µM), for inactives: at the highest dose activity change, negative = inhibition, actives largely listed as inhibitors | 320,000 tested, 6.9% active; further: potency means the concentration at half of the fitted maximal effect; on the % scale 0 is the no-effect control and ±100 the full control effect
#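 P. falciparum expressing integrated firefly luciferase, in erythrocytes at 2% hematocrit, 0.05% parasitemia, incubated with compounds 96 h at 37 C, 5% CO2. Growth inhibition read as loss of luminescence; two-generation exposure targets delayed-death apicoplast inhibitors.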
# HCV inh: inhibitors of hepatitis C virus infection; Potency, µM (top dose mostly 41.8 µM), inactives show at the highest dose activity change, negative = inhibition, usual class: inhibitors; Huh7.5.1 HCVcc-Cre infection, luciferase reporter, 44 h; 340,000 tested, 3.4% active; further: potency means the concentration at half of the fitted maximal effect; on the % scale 0 is the no-effect control and ±100 the full control effect
#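 Reporter virus HCVcc-Cre (~0.5 moi) infects cells exposed to compound; seeding density 1,000 cells/well with 4 h settling beforehand. Luminescence, 15 sec read, taken 44 h post-infection following a 15 min RT substrate incubation.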
# Shiga toxin inh: Shiga toxin inhibition | inhibition, % at 38.7 µM | Vero cells, Shiga toxin protein synthesis inhibition reporter | 290,000 tested, 9.2% active; in the data active means inhibition mostly above about 28%, no sharp cut-off; inactive means mostly below about 43%; further: 0% is about no effect
# CHX counter: counter-screen hit for Shiga toxin inhibitors, cycloheximide; 300,000 tested, 12% active; cell reporter, cycloheximide protein synthesis inhibition counterscreen; max response, %; in the data active means max response mostly above about 13%, no sharp cut-off; inactive means mostly below about 14%; further: read at 38.3 µM for the half of the compounds with a filed dose; 0% is about no effect
# AMA1 RON2 block: AMA1-RON2 (P. falciparum) interaction inhibition. Potency, µM (titrated, usually from 58.2 µM), without a hit: at the highest dose activity change, negative = inhibition, usual class: inhibitors. AID 720542. AlphaScreen AMA1-biotinylated RON2 peptide binding. 360,000 tested, 0.2% active;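 further: potency means the concentration at half of the fitted maximal effect; 0% = vehicle wells and -100% = peptide control; nearly all actives have a fitted effect of over 45% in size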
#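 AMA1 (3D7) with his tag at 25 nM final met compounds first, then biotinylated RON2 peptide at 25 nM; detection used donor plus acceptor beads, 10 µg/mL apiece, read by AlphaScreen after 30 min at room temperature.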
# Pf growth 48h: inhibits P. falciparum growth in the first generation, 48 h | P. falciparum luciferase growth in erythrocytes, 48 h | Potency, µM (doses to about 28.7 µM), for the others: at the highest dose activity change, negative = inhibition, usual class: inhibitors | 310,000 tested, 5.9% active; further: potency means the concentration at half of the fitted maximal effect; on the % scale 0 is the no-effect control and ±100 the full control effect
#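 Read-out is firefly luciferase luminescence from an integrated reporter in P. falciparum, so falling signal marks reduced parasite growth. Infected erythrocytes were at 2% hematocrit and 0.1% parasitemia (final) in Albumax-supplemented RPMI 1640.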
# * hit, by the source's call; ? = inconclusive; . = no result given; [ ] = another dose, or the depositor's remark. Unless noted, the call rests on the fitted dose curve; in most records, active means well fitted curve in the direction sought with a large enough effect; inconclusive means small, poorly fitted or top-dose-only effect, or another doubt; inactive means no such curve, though single readings can be large; an effect the other way counts as inactive or inconclusive.
SMILES,Pf growth 96h,HCV inh,Shiga toxin inh,CHX counter,AMA1 RON2 block,Pf growth 48h
CCC(C(=O)O)n1cnc2scc(-c3ccc(C)c(C)c3)c2c1=O (stereo not drawn),?,-4%,35,-4,0%,?
CCNC(=O)C1(C)CCN(C(=O)c2cccc(OC(F)(F)F)c2)C1 (stereo not drawn),.,.,.,.,0%,.
CCCN(CCC)C(=O)c1cn(CC)c2ccc(S(=O)(=O)N3CCCCC3)cc2c1=O,?,-3%,22,-4,0%,?
Cc1ccc(NC(=O)CN2CCOCC2)c(Br)c1,?,2%,.,23*,8%,49%
CCC(C)NC(=O)C1CCN(S(=O)(=O)c2ccc(-n3cnnn3)cc2)CC1 (stereo not drawn),?,0%,-4,-5,5%,6%
Cc1cc(C(=O)Nc2c(C)n(C)n(-c3ccccc3)c2=O)on1,4.7µM*,12%,-14,-7,10%,.
CCC(=O)Oc1ccc(C(=O)Nc2ccc3c(c2)C(=O)N(C2CCCCC2)C3=O)cc1,10µM*,?,-21,-6,1%,.
CCc1ccc(OCCn2cccn2)cc1,3%,6%,59*,34*,-1%,59%
O=C(c1cc(S(=O)(=O)N2CCOCC2)ccc1Cl)N1CCC(Cc2ccccc2)CC1,?,-18%[8.37 µM],.,.,-17%,?
CC(C)CN1CCC(=O)N(CCO)CC1,48%,23%,-5,-2,-4%,61%
Cc1cccc(N2CCN(C(=O)CN3C(=O)NC4(CCCCCC4)C3=O)CC2)c1C,?,?,.,.,-7%,-4%
CC(C)(C)NC(=O)C(c1ccncc1)N(Cc1ccco1)C(=O)c1ccc(-c2ccccc2)[nH]1 (stereo not drawn),0%,5%,91*,39*,-20%,?
Cc1ccc(NC(=O)C2C3CCC(O3)C2C(=O)O)cc1Cl (stereo not drawn),13µM*,9%,-3,-2,-16%,7%
COc1ccc(/C=N/Nc2nc(Nc3ccccc3)nc(N3CCCCC3)n2)cc1OC,?,?,147*,34*,57%,?
On1c(-c2ccccc2)nc2ccccc21,8%,23%,40,13,8%,-22%
O=C(Nc1ccc(NC(=O)c2cccs2)c(Cl)c1)c1cccs1,?,11µM*,50*,43*,-12%,-13%
OC(c1ccc(F)cc1)(C1CCCCC1)C(CN1CCOCC1)c1ccccc1 (stereo not drawn),?,?,.,-2,-4%,?
Cc1ccc(Oc2nc(-c3ccccc3)ncc2S(C)(=O)=O)cc1,-5%,3%,-16,-2,-2%,6%
Cc1ccc(NC(=O)C2=NNC(=O)CC2)cc1S(=O)(=O)Nc1ccc(SC(F)F)cc1,0%,-29%,.,.,2%,-16%
CC(C)c1ccc(OCc2ccc(C(=O)NN3CCN(C)CC3)o2)cc1,?,?,170*,79*,-5%,85%
CC(C)C[C@H]1COc2cccc(N3CCC[C@H]3CO)c2S(=O)(=O)N1,.,.,.,.,0%,.
COc1cc(/C=N/Nc2nc(C)cc(C)n2)cc(OC)c1OC,?,-23%,22,4,47%,-9%
CCCNC(=O)C(Cc1ccc(F)cc1)NC(=O)c1ccccc1 (stereo not drawn),?,-1%,.,.,17%,11%
COC(CNC(=O)[C@H](Cc1ccccc1)N1Cc2ccccc2C1=O)OC,-7%,16%,-3,-1,-10%,0%[0.00184 µM]
CC1(C(=O)Nc2ccc3c(c2)OCCO3)CN(S(C)(=O)=O)CC(=O)N1CCCn1ccnc1 (stereo not drawn),.,.,.,.,-15%,.
SMILES,Pf growth 96h,HCV inh,Shiga toxin inh,CHX counter,AMA1 RON2 block,Pf growth 48h
Cc1nc(-c2ccc3c(c2)OCO3)cs1,127%,-3%,43*,16*,2%,44%
CCOC(=O)Nc1sc2c(c1C#N)CCCC2,124%,-12%,74*,31*,5%,.
O=C(NCCCn1ccnc1)c1nn2c(C(F)(F)F)cc(-c3ccccc3)nc2c1Cl,-10%,10µM*,-16,-6,-9%,15µM*
COc1ccc(CN2C=C3C(=O)C(C)(OC(=O)CCc4ccccc4)C(=O)C=C3C=C2c2ccc(C#N)cc2)cc1 (stereo not drawn),?,-14%,60,6,-11%,9.3µM*
COc1ccc(C(=O)c2cc(C(C)=O)c(Nc3ccccc3)s2)cc1,?,3.2µM*,16,-1,-1%[2.32 µM],-11%
CSc1nnc(NC(=O)c2ccc(S(=O)(=O)N3CCOCC3)cc2)s1,8%,.,-9,-2,21%,-5%
Nc1nc(NCc2ccc(Cl)cc2)nc(NCCO)c1[N+](=O)[O-],?,?,-22,-2,-23%,?
COc1ccc(C(CNc2ccc(S(C)(=O)=O)cc2[N+](=O)[O-])N(C)C)cc1OC (stereo not drawn),-10%,4µM*,-1,-6,54%,-15%
CC(=O)Nc1ccc(NC(=O)C(C)Sc2nnc(-c3cccs3)o2)cc1 (stereo not drawn),35%,3%,-10,-2,20%,0%
CC(=O)Nc1ccc(C(=O)NCC(=O)OCc2c(F)cccc2Cl)cc1,?,27%,24,3,5%,3%
O=C(NCc1ccco1)c1ccc2c(c1)C(=O)N(Cc1ccccc1)C2=O,21%,-3%,3,-1,5%,0%
CN1CCCC(C)(C(=O)Nc2cccc(Oc3ccccc3)c2)C1 (stereo not drawn),.,.,.,.,14%,.
CCc1ccc(C(=O)COC(=O)c2cccnc2Cl)cc1,47%,1%,95*,39*,14%,39%
CC(=O)N1CCN(c2ccccc2NC(=O)COc2ccc(Br)cc2)CC1,4.7µM*,-15%,-3,-1,-3%,?
COc1cc(C(=O)NCC(=O)NCC2COc3ccccc3O2)cc(OC)c1OC (stereo not drawn),-26%,-1%,.,.,4%,14%
CCN(c1cccc(C)c1)S(=O)(=O)c1csc(C(N)=O)c1,9%,4%,-6,-3,3%,-11%[0.00184 µM]
CNC(=O)[C@H](C)[C@@H]1C[C@@]1(C)[C@@H](NC(=O)OCc1ccccc1)c1ccccc1,?,-3%[8.37 µM],-2,-1,-9%,13µM*
O=C(CCl)N=c1sccn1Cc1ccccc1Cl,0.74µM*,0.56µM*,17,9,20%,0.26µM*
O=S(=O)(c1cccc2nonc12)N1CCN(c2ccccc2F)CC1,26%,-19%,-14,-2,7%,-10%
COc1ccc(N(C)S(=O)(=O)c2cccc(C(=O)N3CCN(Cc4ccc5c(c4)OCO5)CC3)c2)cc1,13µM*,?,.,.,-25%,?
CC(=O)N[C@@H](C=O)[C@@H](O)[C@H](O)[C@H](O)CO,.,.,-4,-2,.,.
O=C(O)CC1CCC1CC(=O)O (stereo not drawn),.,25%,.,.,-25%,.
